Experimental data as given in PubChem BioAssay AID1631 (National Center for Advancing Translational Sciences (NCATS), 2009).
Out of some 260,000 compounds screened, about 890 (0.34%) were called active. Not shown: some 1% with an inconclusive outcome. Calls follow the shape of the dose curve; as a rule, active = well fitted activation curve with a large enough effect; inconclusive = small, poorly fitted or top-dose-only effect; inactive = no such curve, though single readings can be large or run the other way. The entries come from a sample that favours actives as a whole.

Target: Pyruvate kinase PKM (Homo sapiens) (UniProt P14618)
Sequence (P14618 whole entry, looked up, canonical isoform): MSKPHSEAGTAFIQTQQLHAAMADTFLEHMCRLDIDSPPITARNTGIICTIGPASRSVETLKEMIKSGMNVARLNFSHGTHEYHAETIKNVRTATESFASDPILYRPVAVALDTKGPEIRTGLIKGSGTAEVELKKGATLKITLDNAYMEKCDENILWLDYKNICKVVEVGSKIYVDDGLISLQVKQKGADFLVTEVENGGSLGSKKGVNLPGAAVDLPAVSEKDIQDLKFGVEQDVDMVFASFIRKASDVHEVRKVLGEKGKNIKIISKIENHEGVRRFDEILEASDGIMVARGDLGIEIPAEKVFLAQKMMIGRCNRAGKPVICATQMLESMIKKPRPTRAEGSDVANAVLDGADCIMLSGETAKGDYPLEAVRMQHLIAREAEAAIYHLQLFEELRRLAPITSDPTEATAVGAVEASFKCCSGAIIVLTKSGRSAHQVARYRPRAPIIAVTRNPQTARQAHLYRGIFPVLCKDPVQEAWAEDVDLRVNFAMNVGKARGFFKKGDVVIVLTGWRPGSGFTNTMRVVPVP
Assay: qHTS Assay for Activators of Human Muscle isoform 2 Pyruvate Kinase; also: nearly all actives have a fitted effect of over 55% in size
Details: purified PKM2, Kinase-Glo ATP luminescence; Potency: activation; series mostly up to 57.5 µM; activation: at the top concentration
Outline: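 ATP formation by purified human PK-M2, quantified via coupled luciferase luminescence after 1 h at room temperature with 0.1 mM ADP and 0.5 mM PEP final.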
% is scaled to controls: 0 for no effect and ±100 for the full control effect; potency is read from the fitted curve at half-maximal effect.

activation, inactive:
CC/C=C/C(=O)N1CC2(CC(c3cccc(NC(=O)CC)c3)=NO2)C[C@H]1C(N)=O (some centres not stated) 26.5%, CN(CC1CCCO1)S(=O)(=O)c1ccc(C(=O)Nc2ccc([N+](=O)[O-])cc2)cc1 (configuration not stated) 0.137%, CC(=O)OCCN(CCCn1c(-c2ccncc2)nc2ccccc21)c1nc(-c2ccc(C)cc2)cs1 -0.825%, COc1cccc(OCC(O)CNC(=O)c2oc3c(C)c(C)ccc3c2C)c1 (configuration not stated) -3.96%, C/C(=N\NC(=O)c1ccoc1C)c1ccccc1O -13.3%, CSc1ccc(S(=O)(=O)Nc2cccc(F)c2)cc1 16.7%, C/C=C(/C)C(=O)Nc1cccc(C2=NOC3(C2)C[C@@H](C(N)=O)N(C(=O)C2(C)CC2)C3)c1 (some centres not stated) -13%, O=C(c1ccc2c(c1)OCCO2)C1CCN(S(=O)(=O)c2cccc(F)c2)CC1 -1.6%, COc1ccc(C(=O)NCC(=O)N/N=C/c2cccnc2)cc1 0.538% [at 0.46 µM, 0% is enzyme alone, no compound], O=S(=O)(c1ccc2c(c1)OCCO2)N1CCc2ccccc21 9.4%, CCCNC(=O)c1ccc(N2CCC3(CC2)CC(c2ccc(Cl)cc2)=NO3)c([N+](=O)[O-])c1 -7.26%, CC(C)c1ccc(NC(=O)C2CCCN(S(=O)(=O)c3cccnc3)C2)cc1 (configuration not stated) 0.269%, CC(=O)c1cc(C#N)c(SCC(=O)C(C)(C)C)nc1C -4%, CN(C(=O)CSc1nncc2ccccc12)C1CCCCC1 -6.26%, COC(=O)c1ccc(CN2CCCC(C(=O)Nc3cccc(-n4cnnn4)c3)C2)cc1 (configuration not stated) 0.254%, O=C(Cc1ccc(Cl)cc1)NC(=S)Nc1ccccc1O 0.277%, O=C(CNC(=O)c1ccc(F)cc1)c1ccccc1 0.121% [at 11.5 µM, 0% is enzyme alone, no compound], CC1CCCCC1NC(=O)CCS(=O)(=O)c1ccc2c(c1)NC(=O)CO2 (configuration not stated) 0.549% [at 0.46 µM, 0% is enzyme alone, no compound], CCCCC(=O)Nc1ccccc1N1CCN(c2ccc(F)cc2)CC1 -1.04% [at 11.5 µM, 0% is enzyme alone, no compound], COCCNc1cc(-c2ccccc2)nc2cc(-c3cccc(F)c3)nn12 3.4%, COc1ccc(NS(=O)(=O)c2ccc(N3CCN(CCO)CC3)c([N+](=O)[O-])c2)cc1 -1.52%, O=C(NC(=S)Nc1ccc(Cl)cc1Cl)C1CC1 0.937%, CC(C)NS(=O)(=O)c1ccc(OCC(=O)NC2CCCCCC2)cc1 0.476%, COc1ccccc1-c1nnc(SCC(=O)Nc2ccccc2)o1 10.7%, COc1ccc(N(C(=O)c2snc(C(N)=O)c2N)C(C(=O)NC2CCCC2)c2ccc(C)o2)c(OC)c1 (configuration not stated) -4.98%, COc1ccc(-c2oc3ncnc(NCCCO)c3c2-c2ccc(OC)cc2)cc1 1.83%, CN(C(=O)CC1C(=O)NCCN1Cc1ccc(F)cc1Cl)C1CCCCC1 (configuration not stated) 5.71%, CCOc1cc(-c2cc(-c3ccc(NC(C)=O)cc3)nc(N)c2C#N)ccc1O -4.71%, C=CCNC(=O)CSc1nc2scc(-c3ccco3)c2c(=O)n1CC=C 11.1%

Potency, active:
CC(=O)c1cc(C#N)c(SCC(=O)Nc2nccs2)nc1C 1 µM, COc1cccc(NC(=O)CSc2nnc(Cc3ccc(OC)c(OC)c3)o2)c1 14.1 µM, C/C=C\C=C\C(=O)N1CC2(CC(c3cccc(NC(=O)/C(C)=C\C)c3)=NO2)C[C@H]1C(N)=O (some centres not stated) 3.55 µM
